# Laboratory results taken from publication PMC7862700, “An all-to-all approach to the identification of sequence-specific readers for epigenetic DNA modifications on cytosine”.
# Legend:
# Experiment in all cases: DAPPL (digital affinity profiling via proximity ligation, sequencing); 10 mM Tris-HCl pH 7.5, 50 mM NaCl, 1 mM DTT, 4% glycerol, room temperature, 30 min; GST-TFs on glutathione beads, 16-mer random dsDNA library, 0.1% formaldehyde crosslink after washing; high values mean tight binding
# FEV = molecular target: T1, FEV (Homo sapiens, UniProt Q99581 1-238); settings: protein: recombinant; tags: N-terminal GST; dsDNA, one strand shown
# T1 sequence: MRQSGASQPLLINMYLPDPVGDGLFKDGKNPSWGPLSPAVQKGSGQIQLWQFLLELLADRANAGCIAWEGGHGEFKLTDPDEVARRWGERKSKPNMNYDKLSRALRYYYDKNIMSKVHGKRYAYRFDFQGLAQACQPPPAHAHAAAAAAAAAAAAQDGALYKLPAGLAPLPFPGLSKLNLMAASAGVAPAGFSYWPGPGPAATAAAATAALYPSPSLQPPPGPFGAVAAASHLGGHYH
# How it was run: (§1)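 Pools of DNA-barcoded human transcription factors, expressed in yeast as GST fusions on glutathione beads and combined with a tag-only sample, were incubated with 200 nmole of a 16-mer random double-stranded DNA library. Incubation took 30 min at room temperature in Tris/NaCl/DTT/glycerol buffer and was followed by washing, 0.1% formaldehyde crosslinking, proximity ligation (BsaI/T4 ligase, 1 h, 37 °C), PCR amplification and sequencing on an Illumina NextSeq500. Binding signal is the ratio of a hexamer's read frequency for a factor to its frequency for the tag-only sample.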
# ETV5 = ETV5 (Homo sapiens, UniProt P41161 1-510); settings: protein: recombinant; tags: N-terminal GST; dsDNA, one strand shown
# ETV5, sequence (P41161 whole entry): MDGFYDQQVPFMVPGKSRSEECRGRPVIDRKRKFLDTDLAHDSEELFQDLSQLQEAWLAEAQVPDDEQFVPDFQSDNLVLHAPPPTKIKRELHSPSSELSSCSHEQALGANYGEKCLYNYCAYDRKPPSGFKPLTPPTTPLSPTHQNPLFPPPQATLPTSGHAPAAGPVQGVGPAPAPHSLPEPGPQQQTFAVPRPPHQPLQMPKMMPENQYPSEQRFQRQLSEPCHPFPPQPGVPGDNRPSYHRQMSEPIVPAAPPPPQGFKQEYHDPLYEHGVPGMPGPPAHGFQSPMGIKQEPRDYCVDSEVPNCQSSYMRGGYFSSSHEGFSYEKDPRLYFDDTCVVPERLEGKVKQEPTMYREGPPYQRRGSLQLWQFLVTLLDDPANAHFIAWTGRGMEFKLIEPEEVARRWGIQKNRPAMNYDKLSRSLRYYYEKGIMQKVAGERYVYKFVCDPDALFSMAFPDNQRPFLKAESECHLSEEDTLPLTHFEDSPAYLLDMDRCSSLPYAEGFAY
# How it was run: as §1
# HSF1 = HSF1 (Homo sapiens, UniProt Q00613 1-529); settings: protein: recombinant; tags: N-terminal GST; chain copies: 3; dsDNA, one strand shown
# HSF1, sequence (Q00613 whole entry): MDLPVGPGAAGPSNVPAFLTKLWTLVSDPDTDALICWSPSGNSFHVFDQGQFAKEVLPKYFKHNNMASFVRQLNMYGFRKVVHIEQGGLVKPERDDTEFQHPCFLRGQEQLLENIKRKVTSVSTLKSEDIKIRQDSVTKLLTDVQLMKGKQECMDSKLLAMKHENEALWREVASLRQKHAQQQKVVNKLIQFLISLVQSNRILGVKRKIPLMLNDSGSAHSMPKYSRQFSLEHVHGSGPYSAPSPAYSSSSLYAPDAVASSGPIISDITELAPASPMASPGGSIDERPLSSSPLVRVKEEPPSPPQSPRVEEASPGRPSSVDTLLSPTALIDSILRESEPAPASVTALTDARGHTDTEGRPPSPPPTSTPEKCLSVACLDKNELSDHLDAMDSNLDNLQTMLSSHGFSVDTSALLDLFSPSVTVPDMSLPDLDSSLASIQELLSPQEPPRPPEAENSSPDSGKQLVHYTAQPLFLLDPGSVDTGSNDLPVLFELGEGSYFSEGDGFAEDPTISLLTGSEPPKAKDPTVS
# How it was run: as §1
# SPIC = molecular target: T2, SPIC (Homo sapiens, UniProt Q8N5J4 1-248); settings: protein: recombinant; tags: N-terminal GST; dsDNA, one strand shown
# T2 sequence: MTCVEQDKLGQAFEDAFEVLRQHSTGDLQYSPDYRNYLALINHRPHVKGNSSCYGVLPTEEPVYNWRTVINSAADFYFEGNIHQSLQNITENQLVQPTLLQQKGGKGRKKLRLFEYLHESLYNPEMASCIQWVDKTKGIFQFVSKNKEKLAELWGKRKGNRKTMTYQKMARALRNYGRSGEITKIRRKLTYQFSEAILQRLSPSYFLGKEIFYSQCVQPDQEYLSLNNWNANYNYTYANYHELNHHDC
# How it was run: as §1
# ELF4 = ELF4 (Homo sapiens, UniProt Q99607 1-663); settings: protein: recombinant; tags: N-terminal GST; dsDNA, one strand shown
# ELF4, sequence (Q99607 whole entry): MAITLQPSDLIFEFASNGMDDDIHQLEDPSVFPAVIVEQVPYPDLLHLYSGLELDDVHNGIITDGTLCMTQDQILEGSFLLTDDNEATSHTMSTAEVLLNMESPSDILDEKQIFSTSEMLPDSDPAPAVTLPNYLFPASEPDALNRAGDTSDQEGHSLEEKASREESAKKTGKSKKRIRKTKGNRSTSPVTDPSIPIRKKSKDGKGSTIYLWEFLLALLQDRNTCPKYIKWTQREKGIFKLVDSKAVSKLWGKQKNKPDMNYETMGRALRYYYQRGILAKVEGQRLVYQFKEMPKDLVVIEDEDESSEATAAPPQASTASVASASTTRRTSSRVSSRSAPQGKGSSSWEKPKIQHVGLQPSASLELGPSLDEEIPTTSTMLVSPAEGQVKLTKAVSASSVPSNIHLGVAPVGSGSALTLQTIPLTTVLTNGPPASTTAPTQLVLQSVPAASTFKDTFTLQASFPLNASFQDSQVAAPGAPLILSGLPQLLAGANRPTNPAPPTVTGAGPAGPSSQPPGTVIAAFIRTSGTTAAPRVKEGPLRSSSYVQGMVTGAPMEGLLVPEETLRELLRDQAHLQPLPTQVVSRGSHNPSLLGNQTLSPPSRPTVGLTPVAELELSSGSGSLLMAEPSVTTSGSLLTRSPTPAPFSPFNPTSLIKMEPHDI
# How it was run: as §1
# ELK4 = molecular target: T3, ELK4 (Homo sapiens, UniProt P28324-2 1-405); settings: protein: recombinant; tags: N-terminal GST; dsDNA, one strand shown
# T3 sequence: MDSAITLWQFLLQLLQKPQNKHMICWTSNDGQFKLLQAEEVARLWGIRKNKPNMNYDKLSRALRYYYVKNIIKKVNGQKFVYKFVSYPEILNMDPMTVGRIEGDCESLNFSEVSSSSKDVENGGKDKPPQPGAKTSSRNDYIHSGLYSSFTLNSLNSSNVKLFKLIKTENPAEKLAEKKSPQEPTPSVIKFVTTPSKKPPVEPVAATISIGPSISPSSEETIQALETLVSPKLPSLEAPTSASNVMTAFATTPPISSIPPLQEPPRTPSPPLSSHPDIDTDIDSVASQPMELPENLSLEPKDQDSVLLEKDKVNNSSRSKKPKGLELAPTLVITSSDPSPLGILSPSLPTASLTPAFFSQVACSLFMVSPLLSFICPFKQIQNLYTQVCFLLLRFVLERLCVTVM
# How it was run: as §1
# ETV2 = molecular target: T4, ETV2 (Homo sapiens, UniProt O00321 1-342); settings: protein: recombinant; tags: N-terminal GST; dsDNA, one strand shown
# T4 sequence: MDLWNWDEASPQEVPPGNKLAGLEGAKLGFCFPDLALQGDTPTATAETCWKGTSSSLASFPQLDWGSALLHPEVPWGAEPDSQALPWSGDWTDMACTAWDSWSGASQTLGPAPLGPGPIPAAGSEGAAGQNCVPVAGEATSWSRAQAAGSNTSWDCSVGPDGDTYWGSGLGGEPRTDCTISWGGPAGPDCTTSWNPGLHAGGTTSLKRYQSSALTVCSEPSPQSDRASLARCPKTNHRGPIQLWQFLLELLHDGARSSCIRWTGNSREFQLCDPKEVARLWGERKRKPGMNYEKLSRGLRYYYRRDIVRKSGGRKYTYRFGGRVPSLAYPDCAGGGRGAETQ
# How it was run: as §1
# ELF3 = molecular target: T5, ELF3 (Homo sapiens, UniProt P78545 1-371); settings: protein: recombinant; tags: N-terminal GST; dsDNA, one strand shown
# T5 sequence: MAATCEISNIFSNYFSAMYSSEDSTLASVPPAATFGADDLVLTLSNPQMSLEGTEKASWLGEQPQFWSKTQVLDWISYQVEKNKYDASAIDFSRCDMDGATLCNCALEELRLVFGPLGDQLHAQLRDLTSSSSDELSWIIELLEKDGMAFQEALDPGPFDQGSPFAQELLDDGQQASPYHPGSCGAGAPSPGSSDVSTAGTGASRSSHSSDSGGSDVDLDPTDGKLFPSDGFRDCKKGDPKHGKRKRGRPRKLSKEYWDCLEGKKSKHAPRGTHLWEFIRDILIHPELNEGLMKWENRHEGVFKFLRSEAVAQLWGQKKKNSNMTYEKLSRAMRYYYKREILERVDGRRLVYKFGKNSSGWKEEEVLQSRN
# How it was run: as §1
# CRX = CRX (Homo sapiens, UniProt O43186 1-299); settings: protein: recombinant; tags: N-terminal GST; dsDNA, one strand shown
# CRX, sequence (O43186 whole entry): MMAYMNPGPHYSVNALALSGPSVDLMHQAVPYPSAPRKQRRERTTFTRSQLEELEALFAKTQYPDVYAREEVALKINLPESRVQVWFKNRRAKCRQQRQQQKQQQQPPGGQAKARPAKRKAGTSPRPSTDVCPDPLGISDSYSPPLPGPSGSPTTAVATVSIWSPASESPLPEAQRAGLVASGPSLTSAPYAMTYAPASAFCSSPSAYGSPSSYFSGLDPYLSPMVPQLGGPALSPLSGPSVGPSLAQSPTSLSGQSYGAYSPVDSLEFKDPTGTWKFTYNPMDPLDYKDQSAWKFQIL
# How it was run: as §1
# ETV1 = ETV1 (Homo sapiens, UniProt P50549 1-477); settings: protein: recombinant; tags: N-terminal GST; dsDNA, one strand shown
# ETV1, sequence (P50549 whole entry): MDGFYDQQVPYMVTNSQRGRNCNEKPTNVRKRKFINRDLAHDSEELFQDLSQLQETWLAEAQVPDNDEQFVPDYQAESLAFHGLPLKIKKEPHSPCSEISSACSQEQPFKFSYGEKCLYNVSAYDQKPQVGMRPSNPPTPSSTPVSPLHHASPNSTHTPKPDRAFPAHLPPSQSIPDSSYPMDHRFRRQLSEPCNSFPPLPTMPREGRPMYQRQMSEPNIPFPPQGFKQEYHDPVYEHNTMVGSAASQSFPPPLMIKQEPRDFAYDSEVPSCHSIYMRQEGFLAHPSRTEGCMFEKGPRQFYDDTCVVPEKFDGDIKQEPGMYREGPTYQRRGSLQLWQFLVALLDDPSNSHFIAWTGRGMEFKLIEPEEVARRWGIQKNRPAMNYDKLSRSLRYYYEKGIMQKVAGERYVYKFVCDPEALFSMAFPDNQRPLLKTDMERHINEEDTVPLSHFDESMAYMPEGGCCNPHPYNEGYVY
# How it was run: as §1
# ERF = molecular target: T6, ERF (Homo sapiens, UniProt P50548 1-548); settings: protein: recombinant; tags: N-terminal GST; dsDNA, one strand shown
# T6 sequence: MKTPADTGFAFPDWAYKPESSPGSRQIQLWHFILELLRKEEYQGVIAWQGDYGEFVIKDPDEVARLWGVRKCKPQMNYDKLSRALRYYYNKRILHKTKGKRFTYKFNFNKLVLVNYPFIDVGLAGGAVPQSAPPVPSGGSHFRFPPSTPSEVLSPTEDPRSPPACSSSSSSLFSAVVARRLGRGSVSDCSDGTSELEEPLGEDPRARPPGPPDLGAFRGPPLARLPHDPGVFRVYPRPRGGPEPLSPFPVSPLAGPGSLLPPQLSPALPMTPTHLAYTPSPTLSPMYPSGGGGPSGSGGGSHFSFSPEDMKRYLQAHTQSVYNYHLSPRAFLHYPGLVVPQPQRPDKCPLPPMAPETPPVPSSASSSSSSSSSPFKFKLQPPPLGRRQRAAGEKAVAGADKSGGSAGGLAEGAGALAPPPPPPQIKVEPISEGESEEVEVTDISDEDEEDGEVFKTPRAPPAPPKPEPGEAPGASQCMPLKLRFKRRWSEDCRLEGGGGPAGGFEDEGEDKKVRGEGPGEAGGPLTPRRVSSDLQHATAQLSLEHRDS
# How it was run: as §1
# ETV3L = molecular target: T7, ETV3L (Homo sapiens, UniProt Q6ZN32 1-361); settings: protein: recombinant; tags: N-terminal GST; dsDNA, one strand shown
# T7 sequence: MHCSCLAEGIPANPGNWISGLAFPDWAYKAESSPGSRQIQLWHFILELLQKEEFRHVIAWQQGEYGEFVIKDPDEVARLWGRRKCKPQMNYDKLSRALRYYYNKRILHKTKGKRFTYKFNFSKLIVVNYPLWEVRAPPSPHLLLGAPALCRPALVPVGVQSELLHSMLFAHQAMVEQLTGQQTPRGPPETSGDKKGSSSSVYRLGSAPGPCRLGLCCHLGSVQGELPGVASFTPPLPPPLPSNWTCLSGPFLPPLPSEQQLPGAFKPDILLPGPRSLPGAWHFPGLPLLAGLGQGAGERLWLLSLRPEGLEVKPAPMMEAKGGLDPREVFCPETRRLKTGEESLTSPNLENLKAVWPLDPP
# How it was run: as §1
# ETS2 = molecular target: T8, ETS2 (Homo sapiens, UniProt P15036 1-469); settings: protein: recombinant; tags: N-terminal GST; dsDNA, one strand shown
# T8 sequence: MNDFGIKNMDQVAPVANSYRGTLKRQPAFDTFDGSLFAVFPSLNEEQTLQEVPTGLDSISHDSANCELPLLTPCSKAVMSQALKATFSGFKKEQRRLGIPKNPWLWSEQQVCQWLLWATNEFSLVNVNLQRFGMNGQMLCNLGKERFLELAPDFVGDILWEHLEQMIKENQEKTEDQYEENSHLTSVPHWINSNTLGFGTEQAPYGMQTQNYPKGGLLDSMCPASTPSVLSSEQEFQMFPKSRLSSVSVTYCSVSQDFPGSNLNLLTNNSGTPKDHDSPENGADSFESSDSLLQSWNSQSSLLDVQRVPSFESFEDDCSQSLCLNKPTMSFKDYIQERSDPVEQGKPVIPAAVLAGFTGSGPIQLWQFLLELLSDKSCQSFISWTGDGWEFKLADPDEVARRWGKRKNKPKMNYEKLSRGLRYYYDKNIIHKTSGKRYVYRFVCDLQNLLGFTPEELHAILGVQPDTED
# How it was run: as §1
# SPDEF = molecular target: T9, SPDEF (Homo sapiens, UniProt O95238 1-335); settings: protein: recombinant; tags: N-terminal GST; dsDNA, one strand shown
# T9 sequence: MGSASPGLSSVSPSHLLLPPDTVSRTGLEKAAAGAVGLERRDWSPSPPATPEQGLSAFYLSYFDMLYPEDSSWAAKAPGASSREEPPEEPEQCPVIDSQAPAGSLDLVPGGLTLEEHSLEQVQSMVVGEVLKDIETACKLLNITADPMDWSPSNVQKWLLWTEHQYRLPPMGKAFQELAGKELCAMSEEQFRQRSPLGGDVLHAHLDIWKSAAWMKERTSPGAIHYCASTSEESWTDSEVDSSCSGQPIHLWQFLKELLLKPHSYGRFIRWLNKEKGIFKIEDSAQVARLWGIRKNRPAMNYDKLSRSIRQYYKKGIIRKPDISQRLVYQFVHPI
# How it was run: as §1
# ETV7 = molecular target: T10, ETV7 (Homo sapiens, UniProt Q9Y603 1-341); settings: protein: recombinant; tags: N-terminal GST; dsDNA, one strand shown
# T10 sequence: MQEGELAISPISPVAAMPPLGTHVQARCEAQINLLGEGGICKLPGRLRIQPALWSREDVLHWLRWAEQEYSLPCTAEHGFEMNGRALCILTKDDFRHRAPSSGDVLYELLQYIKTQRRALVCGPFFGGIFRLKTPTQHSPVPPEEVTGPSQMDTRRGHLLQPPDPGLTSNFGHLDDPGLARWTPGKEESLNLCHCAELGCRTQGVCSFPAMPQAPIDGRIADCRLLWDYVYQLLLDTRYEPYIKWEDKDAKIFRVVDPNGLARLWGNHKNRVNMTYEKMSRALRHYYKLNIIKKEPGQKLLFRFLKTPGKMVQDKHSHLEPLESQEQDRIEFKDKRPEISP
# How it was run: as §1
# ELF5 = molecular target: T11, ELF5 (Homo sapiens, UniProt Q9UKW6-2 1-255); settings: protein: recombinant; tags: N-terminal GST; dsDNA, one strand shown
# T11 sequence: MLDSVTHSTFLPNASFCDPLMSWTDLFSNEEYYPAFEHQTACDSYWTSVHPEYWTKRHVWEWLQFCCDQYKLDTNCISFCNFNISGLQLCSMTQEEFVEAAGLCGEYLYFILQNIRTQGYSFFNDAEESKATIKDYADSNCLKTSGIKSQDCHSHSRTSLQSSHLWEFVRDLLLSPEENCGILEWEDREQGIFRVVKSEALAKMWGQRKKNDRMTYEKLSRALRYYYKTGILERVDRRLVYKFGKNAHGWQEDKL
# How it was run: as §1
# ETV3 = molecular target: T12, ETV3 (Homo sapiens, UniProt P41162-2 1-143); settings: protein: recombinant; tags: N-terminal GST; dsDNA, one strand shown
# T12 sequence: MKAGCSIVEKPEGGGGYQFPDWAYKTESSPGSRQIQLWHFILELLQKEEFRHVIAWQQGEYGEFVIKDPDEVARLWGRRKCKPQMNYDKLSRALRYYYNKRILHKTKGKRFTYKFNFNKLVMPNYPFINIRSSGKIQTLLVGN
# How it was run: as §1
# ETV6 = ETV6 (Homo sapiens, UniProt P41212 1-452); settings: protein: recombinant; tags: N-terminal GST; dsDNA, one strand shown
# ETV6, sequence (P41212 whole entry): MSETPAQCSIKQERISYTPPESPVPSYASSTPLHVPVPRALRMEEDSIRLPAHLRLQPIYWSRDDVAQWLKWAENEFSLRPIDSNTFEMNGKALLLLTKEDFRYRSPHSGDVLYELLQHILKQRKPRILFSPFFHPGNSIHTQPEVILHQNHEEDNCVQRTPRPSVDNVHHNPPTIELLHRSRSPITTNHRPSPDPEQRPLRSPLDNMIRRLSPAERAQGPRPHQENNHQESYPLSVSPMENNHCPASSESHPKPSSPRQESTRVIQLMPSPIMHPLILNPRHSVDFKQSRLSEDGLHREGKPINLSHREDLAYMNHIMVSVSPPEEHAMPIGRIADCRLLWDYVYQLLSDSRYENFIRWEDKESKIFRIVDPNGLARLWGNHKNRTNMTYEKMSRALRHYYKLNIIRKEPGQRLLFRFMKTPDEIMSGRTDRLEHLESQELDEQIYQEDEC
# How it was run: as §1
sequence,measurement,setting,value
GCCTCG,binding signal,FEV,"1.25 fold enrichment (6-mer frequency, TF over GST control)"
same,binding signal,ETV5,"1.33 fold enrichment (6-mer frequency, TF over GST control)"
same,binding signal,HSF1,"1.31 fold enrichment (6-mer frequency, TF over GST control)"
same,binding signal,SPIC,"1.07 fold enrichment (6-mer frequency, TF over GST control)"
same,binding signal,ELF4,"1.38 fold enrichment (6-mer frequency, TF over GST control)"
same,binding signal,ELK4,"1.32 fold enrichment (6-mer frequency, TF over GST control)"
same,binding signal,ETV2,"1.06 fold enrichment (6-mer frequency, TF over GST control)"
same,binding signal,ELF3,"1.33 fold enrichment (6-mer frequency, TF over GST control)"
same,binding signal,CRX,"1.08 fold enrichment (6-mer frequency, TF over GST control)"
same,binding signal,ETV1,"1.26 fold enrichment (6-mer frequency, TF over GST control)"
same,binding signal,ERF,"1.14 fold enrichment (6-mer frequency, TF over GST control)"
same,binding signal,ETV3L,"1.28 fold enrichment (6-mer frequency, TF over GST control)"
same,binding signal,ETS2,"1.31 fold enrichment (6-mer frequency, TF over GST control)"
same,binding signal,SPDEF,"1.19 fold enrichment (6-mer frequency, TF over GST control)"
same,binding signal,ETV7,"1.26 fold enrichment (6-mer frequency, TF over GST control)"
same,binding signal,ELF5,"1.23 fold enrichment (6-mer frequency, TF over GST control)"
same,binding signal,ETV3,"1.28 fold enrichment (6-mer frequency, TF over GST control)"
same,binding signal,ETV6,"1.37 fold enrichment (6-mer frequency, TF over GST control)"
